Assay results as given in PubChem BioAssay AID1159580 (chemical genetic matrix, 2015).
Out of some 5,500 compounds screened, about 2,000 (36%) were called active. Another 18% or so got no clear call; they are omitted. Rule as the data show it: active = normalized growth mostly below about 0.91 (no sharp cut-off); inconclusive = no clear call, values can overlap the other calls; inactive = mostly above about 0.92. This is one part of the list.

Experiment: chemical genetic growth profiling, strain panel (AID 1159580);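 also: tested at 20 µM; growth read once vehicle control cultures reached saturation at 30 °C; 1 = growth at the plate median or of vehicle wells; lower values mean less growth of the strain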
Conditions: S. cerevisiae deletion strains, growth OD
[1] = locus YAL013W, strain DEP1, stronger effect = lower value
[2] = locus YDL101C, strain DUN1, stronger effect = lower value
[3] = locus YDR150W, strain NUM1, stronger effect = lower value
[4] = locus YGR078C, strain PAC10, stronger effect = lower value
[5] = locus YHR030C, strain SLT2, stronger effect = lower value
[6] = locus YJR075W, strain HOC1, stronger effect = lower value
[7] = locus YMR263W, strain SAP30, stronger effect = lower value
[8] = locus YMR307W, strain GAS1, stronger effect = lower value
[9] = locus YNL128W, strain TEP1, stronger effect = lower value
[10] = locus YNL153C, strain GIM3, stronger effect = lower value
[11] = locus YPL055C, strain LGE1, stronger effect = lower value
[12] = locus YPL241C, strain CIN2, stronger effect = lower value
[13] = locus YAL040C, strain CLN3, stronger effect = lower value
[14] = locus YER002W, strain NOP16, stronger effect = lower value
[15] = locus YNL175C, strain NOP13, stronger effect = lower value
[16] = locus YNL197C, strain WHI3, stronger effect = lower value
[17] = locus YNL224C, strain SQS1, stronger effect = lower value
[18] = locus YOR083W, strain WHI5 (second series), stronger effect = lower value
[19] = locus YCL061C, strain MRC1 (second series), stronger effect = lower value
[20] = locus YDR363W, strain ESC2, stronger effect = lower value
[21] = locus YGR229C, strain SMI1, stronger effect = lower value

Measured: normalized growth

O=C(c1c(F)cccc1F)N1CCN(C(=O)c2c(F)cccc2F)CC1
inactive: [1] 1.01 | locus YBR229C, strain ROT2, stronger effect = lower value 0.987 | [2] 1 | locus YDL134C, strain PPH21, stronger effect = lower value 0.973 | [3] 1.02 | locus YEL061C, strain CIN8, stronger effect = lower value 0.945 | [4] 1.02 | [5] 1.11 | locus YHR087W, strain rtc3, stronger effect = lower value 0.98 | locus YJL187C, strain SWE1, stronger effect = lower value 1 | locus YJR043C, strain POL32, stronger effect = lower value 1.02 | [6] 0.988 | locus YKL190W, strain CNB1, stronger effect = lower value 0.984 | locus YLR039C, strain RIC1, stronger effect = lower value 1.09 | locus YLR058C, strain SHM2 (second series), stronger effect = lower value 0.985 | locus YLR085C, strain ARP6, stronger effect = lower value 0.951 | locus YLR262C, strain YPT6, stronger effect = lower value 1.06 | locus YML094W, strain GIM5, stronger effect = lower value 0.996 | locus YMR219W, strain ESC1, stronger effect = lower value 1 | [7] 0.99 | [8] 0.964 | [9] 0.978 | [10] 1.02 | locus YNL298W, strain CLA4 (second series), stronger effect = lower value 0.962 | locus YNL322C, strain KRE1, stronger effect = lower value 0.99 | locus YNR030W, strain Alg12, stronger effect = lower value 0.976 | [11] 0.98 | [12] 1.01 | locus YPR135W, strain CTF4, stronger effect = lower value 1.01

O=C(c1csc(-c2ccc(Cl)cc2)c1)N1CCCCC1
inactive: locus YAR019C, strain CDC15, stronger effect = lower value 0.95 | locus YBL105C, strain PKC1, stronger effect = lower value 0.953 | locus YBR135W, strain CKS1, stronger effect = lower value 0.943 | locus YBR136W, strain MEC1, stronger effect = lower value 0.952 | locus YBR160W, strain CDC28, stronger effect = lower value 0.944 | locus YDL017W, strain CDC7, stronger effect = lower value 0.957 | locus YDL028C, strain MPS1, stronger effect = lower value 0.951 | [2] 0.946 | locus YDL108W, strain KIN28, stronger effect = lower value 0.953 | locus YDL132W, strain cdc53, stronger effect = lower value 0.941 | locus YDL214C, strain PRR2, stronger effect = lower value 0.849 | locus YDR052C, strain DBF4, stronger effect = lower value 0.952 | locus YDR054C, strain cdc34, stronger effect = lower value 0.935 | locus YDR226W, strain ADK1, stronger effect = lower value 0.948 | locus YDR477W, strain SNF1, stronger effect = lower value 0.851 | locus YER123W, strain YCK3, stronger effect = lower value 0.83 | locus YER133W, strain GLC7, stronger effect = lower value 0.857 | locus YFL009W, strain cdc4, stronger effect = lower value 0.942 | locus YFL029C, strain CAK1, stronger effect = lower value 0.944 | locus YFR003C, strain YPI1, stronger effect = lower value 0.96 | locus YFR019W, strain FAB1, stronger effect = lower value 0.882 | locus YFR028C, strain CDC14, stronger effect = lower value 0.948 | locus YGR040W, strain KSS1, stronger effect = lower value 0.844 | locus YGR052W, strain FMP48, stronger effect = lower value 0.918 | locus YGR092W, strain DBF2, stronger effect = lower value 0.834 | locus YHR079C, strain IRE1, stronger effect = lower value 0.785 | locus YHR082C, strain KSP1, stronger effect = lower value 0.831 | locus YHR205W, strain SCH9, stronger effect = lower value 0.801 | locus YIL147C, strain SLN1, stronger effect = lower value 0.948 | locus YJL095W, strain BCK1, stronger effect = lower value 0.714 | locus YJL128C, strain PBS2, stronger effect = lower value 0.878 | locus YJL157C, strain FAR1, stronger effect = lower value 0.838 | locus YJR016C, strain ILV3, stronger effect = lower value 0.954 | locus YJR066W, strain TOR1 (second series), stronger effect = lower value 0.764 | locus YJR066W, strain TOR1, stronger effect = lower value 0.759 | locus YKL048C, strain ELM1, stronger effect = lower value 0.904 | locus YKL067W, strain YNK1, stronger effect = lower value 0.857 | locus YKL101W, strain HSL1, stronger effect = lower value 0.884 | locus YKL193C, strain SDS22, stronger effect = lower value 0.951 | locus YKL203C, strain TOR2, stronger effect = lower value 0.868 | locus YLR133W, strain CKI1, stronger effect = lower value 0.862 | locus YLR403W, strain SFP1, stronger effect = lower value 0.79 | locus YML070W, strain DAK1, stronger effect = lower value 0.847 | locus YMR001C, strain CDC5, stronger effect = lower value 0.94 | locus YMR205C, strain PFK2 (second series), stronger effect = lower value 0.866 | locus YMR277W, strain FCP1, stronger effect = lower value 0.944 | locus YNL006W, strain LST8, stronger effect = lower value 0.953 | locus YNL020C, strain ARK1, stronger effect = lower value 0.84 | locus YNL161W, strain CBK1, stronger effect = lower value 0.953 | locus YNL183C, strain NPR1, stronger effect = lower value 0.801 | locus YNL207W, strain RIO2, stronger effect = lower value 0.928 | locus YNL222W, strain SSU72, stronger effect = lower value 0.958 | locus YNL307C, strain MCK1 (second series), stronger effect = lower value 0.845 | locus YOL078W, strain AVO1, stronger effect = lower value 0.948 | locus YOL136C, strain PFK27, stronger effect = lower value 0.823 | locus YOR061W, strain CKA2, stronger effect = lower value 0.803 | locus YOR119C, strain RIO1, stronger effect = lower value 0.903 | locus YOR231W, strain MKK1, stronger effect = lower value 0.797 | locus YOR329C, strain SCD5, stronger effect = lower value 0.954 | locus YPL031C, strain PHO85, stronger effect = lower value 0.815 | locus YPL153C, strain RAD53, stronger effect = lower value 0.831 | locus YPL204W, strain HRR25, stronger effect = lower value 0.812 | locus YPL209C, strain IPL1, stronger effect = lower value 0.956 | locus YPR025C, strain CCL1, stronger effect = lower value 0.944 | locus YPR106W, strain ISR1, stronger effect = lower value 0.95 | locus YPR111W, strain DBF20, stronger effect = lower value 0.935 | strain NNK1, stronger effect = lower value 0.93 | strain TSCII, stronger effect = lower value 0.942
active: [5] 0.588 | locus YLR113W, strain HOG1, stronger effect = lower value 0.711 | locus YPL256C, strain CLN2, stronger effect = lower value 0.766

NC(CCCCCP(=O)(O)O)C(=O)O (stereo unspecified)
inactive: [13] 0.977 | [3] 0.989 | [14] 0.973 | [15] 1 | [16] 0.992 | [17] 1.01 | [18] 0.983 | [11] 0.999 | [12] 0.98

CCCCCCCCCCCCCCCCCCNC(=O)OCC(COP(=O)([O-])OCC[n+]1ccsc1)OC (stereo unspecified)
inactive: [1] 0.983 | [13] 1 | [19] 1 | [20] 1.03 | [14] 1.01 | [21] 0.936 | [7] 1 | [8] 0.968 | [15] 1.03 | [16] 1.06 | [17] 1.03 | [18] 1.01 | [11] 1.04 | [12] 1.01

CCCCCCCCCCCCCCCC(=O)NCC(COP(=O)([O-])OCC[N+](C)(C)C)OCC (stereo unspecified)
active: [13] 0.322 | [19] 0.155 | [3] 0.0974 | [20] 0.165 | [14] 0.0938 | [7] 0.619 | [15] 0.0862 | [16] 0.373 | [17] 0.151 | [18] 0.223 | [11] 0.109
inactive: [4] 0.971

CCCCCCCCCCCCCCCCCC(=O)NCC(COP(=O)([O-])OCC[N+](C)(C)C)OCC (stereo unspecified)
active: [13] 0.0918 | [19] 0.0501 | [3] 0.0538 | [20] 0.0807 | [14] 0.0757 | [21] 0.0622 | [6] 0.0689 | [7] 0.0519 | [8] 0.0635 | [9] 0.0936 | [10] 0.0918 | [15] 0.0883 | [16] 0.0927 | [17] 0.0836 | [18] 0.116 | [12] 0.0483
